sdo1 growth = restores growth of sdo1-depleted yeast | S. cerevisiae sdo1-depleted JHY4D growth rescue, OD600 30 h; active compounds read high; pdr5 snq2 efflux-pump mutant strain | z-score at 10 µM | 140,000 compounds, 0.21% hits;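 active means z-score above 3 at both the 24 hr and the 30 hr optical density reads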;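 further: z-score against mean and SD of all compound wells on the same plate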
S1P2 ag = agonists of human S1P2 receptor; 97,000 compounds, 0.46% hits; activation, % at 4.5 µM; S1P2-expressing cell line, agonist reporter read-out; O95136; AID 729; in the data active means activation above about 16%;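 further: 0% = vehicle low control and 100% = maximal reference agonist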
FAK blocker = blocks human focal adhesion kinase activity. AID 727. biochemical FAK kinase activity assay. 97,000 compounds, 0.84% hits. inhibition, %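 (tested at 7 µM)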;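 further: 0% = DMSO and 100% = reference compound high control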
S1P2 blocker = antagonists of human S1P2 receptor | cell-based S1P2 antagonist assay, inhibition at 5 uM | O95136 | inhibition, % at 5 µM | 97,000 compounds, 0.21% hits | AID 736; in the data active means inhibition above about 45%;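 further: CRE beta-lactamase reporter cells expressing human S1P2 stimulated with S1P; 0% = agonist at EC80 alone and 100% = agonist plus reference antagonist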
GALR2 antag = GALR2 (human) receptor antagonism | O43603 | GALR2-expressing cells, antagonist mode | inhibition, % at 4 µM | 140,000 compounds, 0.39% hits; in the data active means inhibition above about 27%;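 further: cells stimulated with galanin 1-16 at roughly its EC80; 0% = agonist challenge control and 100% = basal control without agonist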
Target sequence (O43603 whole entry, looked up): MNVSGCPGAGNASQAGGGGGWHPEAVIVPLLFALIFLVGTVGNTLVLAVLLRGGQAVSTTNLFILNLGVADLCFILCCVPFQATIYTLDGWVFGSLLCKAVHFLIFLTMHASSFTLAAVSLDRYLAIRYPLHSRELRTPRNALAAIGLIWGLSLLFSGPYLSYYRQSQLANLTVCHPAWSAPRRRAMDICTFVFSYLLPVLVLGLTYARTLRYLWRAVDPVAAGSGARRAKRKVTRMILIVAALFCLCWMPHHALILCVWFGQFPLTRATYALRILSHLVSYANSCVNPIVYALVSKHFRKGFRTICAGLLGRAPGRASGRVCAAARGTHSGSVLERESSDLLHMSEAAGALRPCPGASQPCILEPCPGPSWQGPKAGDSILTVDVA
GALR2 ag = activates the human galanin receptor 2; 140,000 compounds, 0.48% hits; AID 803; GALR2-expressing cells, agonist activation read-out; activation, % (test concentration not listed); O43603; in the data active means activation above about 5%, passing the limit was not always enough;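 further: 0% = vehicle buffer wells and 100% = reference agonist at full effect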
FAK inh conf = confirmation of human focal adhesion kinase (FAK) inhibitors; shares compounds with FAK blocker; FAK kinase biochemical inhibition assay; inhibition, % at 7 µM; 750 compounds, 28% hits; AID 794
* hit, by the source's call; · = no result given. Rows were chosen to be rich in hits. Some 1.9% of all compounds tested hit in one or more screens of this group. Unless noted, no stated cut-off is given here; in the data, active means inhibition above about 19%; inactive means the rest.

SMILES	sdo1 growth	S1P2 ag	FAK blocker	S1P2 blocker	GALR2 antag	GALR2 ag	FAK inh conf
COc1ccc(CN2CCCC2C(=O)Nc2ccc(OC)c(OC)c2)cc1OC (stereo not given)	0.05	-5	-3	-1	-18	0	·
CCOC(=O)Cc1[nH]nc2c1C(c1cc(OC)ccc1OC)C(C#N)=C(N)O2 (stereo not given)	0.13	-5	25*	2	11	-2	6
Cc1nn(-c2ccccc2)c(C)c1/C=C/C(=O)OCC(=O)Nc1ncc(C(F)(F)F)cc1Cl	0.99	·	·	·	3	-1	·
CCNC(=O)c1c(NC(=O)c2cc(-c3cc(C)ccc3O)n[nH]2)sc2c1CCCC2	-1.1	·	·	·	3	0	·
COc1ccc(-c2cn[nH]c2N)c(OC)c1	0.85	-8	31*	6	-2	0	1
Cc1noc(C(=O)N2CC3(C)CC2CC(C)(C)C3)c1Cl (stereo not given)	-0.17	-3	4	3	-4	-2	·
O=C(c1cccs1)[C@@H]1[C@@H]2C(=O)N(Cc3ccc4c(c3)OCO4)C(=O)[C@@H]2C2c3ccccc3C=CN21 (stereo not given in full)	-0.43	-5	20*	23	-1	0	9
CC1CCCCN1C(=O)CSc1ccc(-c2ccc(F)cc2)nn1 (stereo not given)	-1	0	26*	0	-5	-1	10
CCOC(=O)c1cnc2ccc(OC)cc2c1Nc1ccc2c(c1)OCCO2	-1.9	-2	24*	-11	-4	-1	11
O=C(CNC(=O)c1cccs1)NCC(=O)OCc1ccc(Cl)cc1	0.42	-4	5	8	-6	-1	·
CCOC(=O)C1C(C)=C(Nc2ccc(OC)cc2)C(=O)N1c1ccc(OC)cc1 (stereo not given)	0.06	·	·	·	6	-1	·
CC1CCN(C(=O)N2c3ccccc3Sc3ccccc32)CC1	-0.62	0	-1	-14	-6	-2	·
COC(=O)C(CC(=O)c1ccc(Cl)cc1)c1ccc(C(C)C)cc1 (stereo not given)	-0.04	-2	-9	-5	0	-1	·
CCc1nc(SCC(=O)c2ccc3c(c2)OCCO3)c2ccccc2n1	-0.43	-5	22*	-8	-2	-3	8
CC1CCCC(C)N1C(=O)c1cccc2c1-c1ccccc1/C2=N/O (stereo not given)	-1.8	-4	14	-9	-6	0	·
CCOC(=O)N1CCN(C(=O)c2cn(CC)c3cc(N4CCN(C)CC4)c(F)cc3c2=O)CC1	0.12	·	·	·	7	-1	·
Cc1ccc(/C=N/NC(=O)c2ccco2)s1	0.46	-7	1	-21	2	-3	·
Nc1ncnc2nc(SCc3ccccc3)[nH]c12	-0.35	-4	38*	3	11	-1	13
Cc1ccc(NC(=O)C(Cc2ccccc2)NC(=O)c2ccco2)cc1 (stereo not given)	-0.52	-2	2	-26	-15	0	·
COCCn1c(=N)c(C(=O)NCCc2ccccc2)cc2c(=O)n3cccc(C)c3nc21	·	0	-1	-9	-1	-1	·
CCC1(CC)NC(=O)N(CC(=O)Nc2sc3c(c2C(N)=O)CCC3)C1=O	-0.46	-2	28*	2	-2	-1	6
CC(C)(C)c1nc(SCC(=O)Nc2ccc(N3CCOCC3)cc2)c2ccccc2n1	-1.6	-3	32*	7	7	0	15
CNC(=O)Cn1nc(C)c2ccccc2c1=O	2.2	-3	3	16	1	-1	·
Nn1c(SCC(=O)NC2CCCc3ccccc32)nnc1-c1ccc(Cl)cc1Cl (stereo not given)	0.58	·	·	·	-3	1	·
N#Cc1c(N)n(CCOC(=O)c2cccc(Br)c2)c2nc3ccccc3nc12	-0.41	3	1	-36	-19	7	·
SMILES	sdo1 growth	S1P2 ag	FAK blocker	S1P2 blocker	GALR2 antag	GALR2 ag	FAK inh conf
COCCNC(=O)c1c(N)n(CCCn2ccnc2)c2nc3ccccc3nc12	0.28	18*	24*	-5	12	0	-1
Cc1c(Cl)cccc1N=Cc1ccc([N+](=O)[O-])s1	-1.3	-3	25*	36	4	-1	-1
CCc1ccccc1N(CC(=O)NCc1ccco1)C(=O)c1snc(C(N)=O)c1N	0.23	-7	41*	9	11	-3	15
COc1ccc2c3c(cccc13)N(C)N=C2C	-0.15	-2	34*	-23	-21	1	11
COC(=O)c1ccccc1NC(=O)c1cccc(COc2ccccc2Cl)c1	-0.59	-1	23*	-10	15	-3	0
CSc1nc(-c2ccccc2)nc2[nH]ccc(=O)c12	·	-6	22*	8	0	0	·
O=C(Nc1ccc(Cl)cc1C(=O)N1CCOCC1)c1cccc([N+](=O)[O-])c1	0.22	·	·	·	7	0	·
c1cncc(Nc2nc(-c3ccncc3)cs2)c1	0.88	·	·	·	15	0	·
COc1cc(C(=O)NCCc2cn3ccc(C)cc3n2)cc(OC)c1OC	0.03	5	3	-17	-8	-4	·
O=C(CCn1c(SCC(=O)NCc2ccco2)nc2ccccc2c1=O)NCCc1ccccc1	0.45	0	0	15	-6	-1	·
O=C(Cc1cccs1)Nc1ccc(-c2nnn(CC(=O)N3CCOCC3)n2)cc1	0.31	-1	25*	2	-2	-1	4
CCOC(=O)c1cnc2c(C)cccc2c1NCc1ccco1	-0.26	0	2	-11	-25	0	·
Nc1nc2ccc([N+](=O)[O-])c(N)c2s1	0.63	-7	25*	-1	-6	-1	6
CCc1ccc(/C=C2\CN(CC)Cc3c2nc2ccccc2c3C(=O)O)cc1	0.36	-3	51*	-32	-2	0	8
Cc1cccc(NC(=S)N2CCC(C(=O)c3ccc(F)cc3)CC2)c1C	-0.61	-7	-5	3	2	-2	·
CCOc1c(Br)cc(C2NS(=O)(=O)N=C3CCCCCN32)cc1OC (stereo not given)	-0.25	-6	47*	11	7	-2	0
COc1ccc2nc(-c3ccco3)c(-c3ccco3)nc2c1	-0.45	-2	67*	14	-7	0	3
Cc1ccc2cc3cc(C(=O)NCc4ccc5c(c4)OCO5)oc3nc2c1	1.1	-5	28*	12	2	-2	20*
Cc1c(O)c(CN2CCCC2)cc2c1oc(=O)c1ccccc12	-0.11	-4	40*	5	0	0	12
CC1=NN(C(=O)COc2ccccc2C)C(O)(c2ccc(Cl)cc2)C1 (stereo not given)	-0.59	·	·	·	-4	-1	·
O=C1NC(=S)S/C1=C/c1ccc(N2CCOCC2)o1	1.1	·	·	·	6	0	·
CC(C)(C)C(=O)NC(=C(Cl)Cl)P(=O)(O)O	0.8	0	66*	17	-9	-1	52*
